For some assays here: Entries with a potency or affinity are not part of this list. The source made the active and inactive calls. Unless noted, no rule for the calls is given here.
Columns and labels:
[1] = antimalarial activity against Dd2 strain (AID 2302;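 active = growth inhibition above 50% at the single 2 µM test dose, taken to imply half-maximal potency below 2 µM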;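 also: 0% = DMSO untreated growth and 100% = chloroquine plus artemisinin killed control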); settings: P. falciparum Dd2 in RBCs, LDH growth readout, 72 h; at 2 µM; hits give high values
[2] = HepG2 cytotoxicity, primary screen, cytotoxicity control for P. falciparum antimalarial project, cell-based, ATP luminescence (AID 2303;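 active = inhibition above 50%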;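 also: 0% = DMSO wells and 100% = digitonin-killed cells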); settings: HepG2 viability, 24-48 h, at 10 µM, hits give high values
[3] = target: L-lactate dehydrogenase (Plasmodium falciparum (isolate CDC / Honduras)) (UniProt Q27743); experiment: PfLDH activity inhibition – cell lysate, 3D7 strain, counter-screen for P. falciparum growth inhibition project (AID 2304);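 also: 0% = vehicle and 100% = reference inhibitor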; settings: P. falciparum 3D7 crude extract, LDH APAD/NBT absorbance; at 2 µM; hits give high values
Chain of L-lactate dehydrogenase (Plasmodium falciparum (isolate CDC / Honduras)) (Q27743 whole entry, looked up): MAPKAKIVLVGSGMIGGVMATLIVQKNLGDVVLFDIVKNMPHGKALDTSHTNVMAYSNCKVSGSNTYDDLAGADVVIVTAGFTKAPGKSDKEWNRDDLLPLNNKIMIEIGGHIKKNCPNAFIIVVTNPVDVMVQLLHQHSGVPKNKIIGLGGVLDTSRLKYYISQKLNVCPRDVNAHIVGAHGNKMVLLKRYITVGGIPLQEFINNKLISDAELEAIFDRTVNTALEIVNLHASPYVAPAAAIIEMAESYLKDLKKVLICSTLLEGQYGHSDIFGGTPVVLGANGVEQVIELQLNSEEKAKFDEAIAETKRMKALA

[4] = inhibition of 3D7 malaria parasite growth – strain 3D7 (AID 2306);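 also: 0% = DMSO wells and 100% = chloroquine plus artemisinin control wells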; settings: P. falciparum 3D7 erythrocytic growth, LDH absorbance, 72 h; at 2 µM; hits give high values
[5] = target: Calcium-dependent protein kinase 1 (Plasmodium falciparum (isolate 3D7)) (UniProt P62344); experiment: PfCDPK1 kinase inhibitors, biochemical, TCAMS library (AID 1159585; cut-off not given, nearly all actives have IC50 up to about 0.98 µM;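 also: inhibitors leave more ATP so luminescence rises with inhibition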); settings: recombinant PfCDPK1, Kinase-Glo ATP depletion luminescence
Chain of Calcium-dependent protein kinase 1 (Plasmodium falciparum (isolate 3D7)) (P62344 whole entry, looked up): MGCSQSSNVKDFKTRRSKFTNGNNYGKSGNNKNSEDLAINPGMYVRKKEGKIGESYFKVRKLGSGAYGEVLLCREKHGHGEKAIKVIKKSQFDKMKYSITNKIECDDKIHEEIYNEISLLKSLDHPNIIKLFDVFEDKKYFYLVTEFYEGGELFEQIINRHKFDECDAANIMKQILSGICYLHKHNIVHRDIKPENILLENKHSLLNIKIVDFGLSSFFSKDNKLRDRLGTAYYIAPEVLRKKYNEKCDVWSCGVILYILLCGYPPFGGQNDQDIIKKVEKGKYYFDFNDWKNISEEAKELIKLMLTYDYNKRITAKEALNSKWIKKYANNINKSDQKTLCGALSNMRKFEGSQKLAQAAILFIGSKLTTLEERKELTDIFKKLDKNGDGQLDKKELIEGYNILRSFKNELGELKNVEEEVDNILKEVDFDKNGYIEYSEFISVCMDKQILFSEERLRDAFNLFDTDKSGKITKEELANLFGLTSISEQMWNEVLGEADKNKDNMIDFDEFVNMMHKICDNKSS

[6] = target: Plasmodium falciparum protein kinase 6 (PK6, PF3D7_1337100) (UniProt Q8IDW1); experiment: PfPK6 kinase inhibitors, biochemical, TCAMS library (AID 1159586); settings: recombinant PfPK6, Kinase-Glo ATP depletion luminescence
Chain of Plasmodium falciparum protein kinase 6 (PK6, PF3D7_1337100) (Q8IDW1 1-305): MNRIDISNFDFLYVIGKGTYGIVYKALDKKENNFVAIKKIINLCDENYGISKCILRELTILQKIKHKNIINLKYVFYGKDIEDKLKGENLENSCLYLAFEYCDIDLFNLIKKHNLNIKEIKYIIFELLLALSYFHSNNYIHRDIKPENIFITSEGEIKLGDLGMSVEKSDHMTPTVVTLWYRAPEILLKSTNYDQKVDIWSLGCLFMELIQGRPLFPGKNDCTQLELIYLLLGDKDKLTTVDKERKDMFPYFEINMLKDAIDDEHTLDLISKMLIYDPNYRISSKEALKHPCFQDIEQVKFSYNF

[7] = target: Protein kinase 7 (PK7), Plasmodium falciparum 3D7 (PF3D7_0213400) (UniProt Q7YTF7); experiment: inhibition of Plasmodium PK7 catalytic activity – biochemical, TCAMS antimalarial set, Kinase-Glo luminescence (AID 1159587); settings: recombinant PfPK7, Kinase-Glo ATP depletion luminescence
Chain of Protein kinase 7 (PK7), Plasmodium falciparum 3D7 (PF3D7_0213400) (Q7YTF7 1-343): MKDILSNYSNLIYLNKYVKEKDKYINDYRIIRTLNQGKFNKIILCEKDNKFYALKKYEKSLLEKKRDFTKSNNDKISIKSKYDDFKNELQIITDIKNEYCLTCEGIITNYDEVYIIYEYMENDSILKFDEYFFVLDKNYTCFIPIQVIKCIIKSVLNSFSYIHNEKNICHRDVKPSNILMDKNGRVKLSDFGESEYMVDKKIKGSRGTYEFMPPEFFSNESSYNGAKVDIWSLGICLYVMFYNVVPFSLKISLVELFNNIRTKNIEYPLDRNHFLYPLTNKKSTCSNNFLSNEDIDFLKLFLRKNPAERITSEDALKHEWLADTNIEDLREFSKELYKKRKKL

[8] = target: Calcium-dependent protein kinase 4 (Plasmodium falciparum (isolate 3D7)) (UniProt Q8IBS5); experiment: PfCDPK4 kinase inhibitors, biochemical, TCAMS library (AID 1159588; cut-off not given, nearly all actives have IC50 up to about 0.91 µM); settings: recombinant PfCDPK4, Kinase-Glo ATP depletion luminescence
Chain of Calcium-dependent protein kinase 4 (Plasmodium falciparum (isolate 3D7)) (Q8IBS5 whole entry, looked up): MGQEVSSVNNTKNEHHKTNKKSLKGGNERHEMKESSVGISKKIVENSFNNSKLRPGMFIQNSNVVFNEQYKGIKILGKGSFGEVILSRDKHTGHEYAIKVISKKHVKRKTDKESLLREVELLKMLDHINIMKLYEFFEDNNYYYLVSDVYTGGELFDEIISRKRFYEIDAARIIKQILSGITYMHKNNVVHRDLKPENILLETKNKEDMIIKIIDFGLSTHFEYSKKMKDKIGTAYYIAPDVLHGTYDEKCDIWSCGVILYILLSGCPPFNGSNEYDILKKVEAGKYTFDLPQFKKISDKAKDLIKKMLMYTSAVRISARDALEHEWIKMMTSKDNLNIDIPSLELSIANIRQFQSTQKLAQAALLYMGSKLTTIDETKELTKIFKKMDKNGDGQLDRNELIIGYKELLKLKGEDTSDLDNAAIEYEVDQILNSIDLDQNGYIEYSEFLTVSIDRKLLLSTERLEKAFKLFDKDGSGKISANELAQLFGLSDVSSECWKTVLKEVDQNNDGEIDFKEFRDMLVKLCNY

COc1ccc2nc3cc(Cl)ccc3c(NCCO)c2c1
active: growth inhibition [1] 93% | growth inhibition [4] 101%
inactive: inhibition [2] 12% | inhibition [3] 9% | outcome [5] | outcome [6] | outcome [7] | outcome [8]

O=C(CCc1cnc[nH]1)Nc1ccc(-c2ccc(-c3nc4ccc(F)cc4[nH]3)cc2)cc1
inactive: inhibition [2] 26% | inhibition [3] -1% | outcome [5] | outcome [6] | outcome [7] | outcome [8]
active: growth inhibition [1] 58% | growth inhibition [4] 99%

Cc1cc2nc(-c3ccc(/C=C/C(=O)NCCc4ccccc4)cc3)[nH]c2cc1C
inactive: growth inhibition [1] 13% | inhibition [2] 3% | inhibition [3] 1% | outcome [5] | outcome [6] | outcome [7] | outcome [8]
active: growth inhibition [4] 98%

N#Cc1cccc(Nc2cc(C(F)(F)F)nc(Nc3ccccc3)n2)c1
inactive: growth inhibition [1] 17% | inhibition [2] 7% | inhibition [3] 5% | outcome [5] | outcome [6] | outcome [7] | outcome [8]
active: growth inhibition [4] 92%

CCc1ccccc1NC(=O)CN1CCN(c2ncnc3scc(-c4ccc(F)cc4)c23)CC1
active: growth inhibition [1] 62% | growth inhibition [4] 83%
inactive: inhibition [2] 6% | inhibition [3] -2% | outcome [5] | outcome [6] | outcome [7] | outcome [8]

Clc1ccc(OCc2ccccc2)c(Cc2ccc(-c3nc4ccncc4[nH]3)o2)c1
active: growth inhibition [4] 99%
inactive: growth inhibition [1] 6% | inhibition [2] 2% | inhibition [3] -2% | outcome [5] | outcome [6] | outcome [7] | outcome [8]

O=C(Nc1cccc(C(F)(F)F)c1)NC1CCN(c2ccnc3ccccc23)C1 (stereo not given)
inactive: inhibition [2] 23% | inhibition [3] -2% | outcome [5] | outcome [6] | outcome [7] | outcome [8]
active: growth inhibition [1] 69% | growth inhibition [4] 101%

CC(C)COc1ccc(Cl)cc1Cc1ccc(-c2nc3c(cnc4ccccc43)[nH]2)o1
active: growth inhibition [4] 87%
inactive: growth inhibition [1] 26% | inhibition [2] 21% | inhibition [3] 1% | outcome [5] | outcome [6] | outcome [7] | outcome [8]

Cc1cc(NCCC(=O)NCCOc2ccccc2)nc(Nc2ccccc2)n1
inactive: inhibition [2] 26% | inhibition [3] -1% | outcome [5] | outcome [6] | outcome [7] | outcome [8]
active: growth inhibition [1] 55% | growth inhibition [4] 94%

O=C(Nc1cccc(C(F)(F)F)c1)Nc1cc(F)c(F)cc1Cl
inactive: inhibition [2] -1% | inhibition [3] 5% | outcome [5] | outcome [6] | outcome [7] | outcome [8]
active: growth inhibition [1] 98% | growth inhibition [4] 83%

CC(C)N1CCC(N(Cc2ccc(-c3ccc(C(F)(F)F)cc3)cc2)C(=O)CCCn2c(CCc3cccc(F)c3F)nc(=O)c3ccccc32)CC1
inactive: inhibition [2] 45% | inhibition [3] -5% | outcome [5] | outcome [6] | outcome [7] | outcome [8]
active: growth inhibition [1] 60% | growth inhibition [4] 89%

CC(C)(C)c1nn(-c2ccccc2)c2[nH]c(=O)c(CNC3CCCC3)cc12
active: growth inhibition [1] 70% | growth inhibition [4] 100%
inactive: inhibition [2] 7% | inhibition [3] 5% | outcome [5] | outcome [6] | outcome [7] | outcome [8]

COc1ccc2nccc(N3CCC(SCCNCc4cc5c(cn4)OCCO5)C3)c2n1 (stereo not given)
inactive: inhibition [2] 30% | inhibition [3] 2% | outcome [5] | outcome [6] | outcome [7] | outcome [8]
active: growth inhibition [1] 100% | growth inhibition [4] 101%

Cc1ccc(NC(=O)c2cccc(N3CCN(c4ccncc4)CC3)c2)cc1F
active: growth inhibition [1] 72% | growth inhibition [4] 101%
inactive: inhibition [2] 43% | inhibition [3] -1% | outcome [5] | outcome [6] | outcome [7] | outcome [8]

COc1cccc2cc(C(=O)N[C@@H](CC(C)C)C(=O)N[C@H](/C=N/NC(=O)N3CCN(C)CC3)CCc3ccccc3)oc12
inactive: inhibition [2] 1% | inhibition [3] 4% | outcome [5] | outcome [6] | outcome [7] | outcome [8]
active: growth inhibition [1] 73% | growth inhibition [4] 85%

Clc1nc(Cl)c2c(ccn2Cc2ccccc2)n1
active: growth inhibition [1] 61% | growth inhibition [4] 100%
inactive: inhibition [2] -14% | inhibition [3] -11% | outcome [5] | outcome [6] | outcome [7] | outcome [8]

CN1CCN(CCCN(Cc2cccc(-c3cccc(CNCc4ccc5c(c4)OCO5)c3)c2)C(=O)CCC2CCCC2)CC1
inactive: inhibition [3] 1% | outcome [5] | outcome [6] | outcome [7] | outcome [8]
active: growth inhibition [1] 80% | inhibition [2] 85% | growth inhibition [4] 98%

COc1cc(OCCCCCCON2C(N)=NC(N)=NC2(C)C)cc(OC)c1OC
inactive: inhibition [2] 41% | inhibition [3] -5% | outcome [5] | outcome [6] | outcome [7] | outcome [8]
active: growth inhibition [1] 93% | growth inhibition [4] 94%

CS(=O)(=O)c1cccc(-c2cnc(N)c3cc(-c4cccc(F)c4)ccc23)c1
inactive: growth inhibition [1] 13% | inhibition [2] 45% | inhibition [3] 2% | outcome [5] | outcome [6] | outcome [7] | outcome [8]
active: growth inhibition [4] 97%

CC1(C)N=C(N)N=C(N)N1OCc1cccc(C#N)c1
inactive: growth inhibition [1] 2% | inhibition [3] 5% | outcome [5] | outcome [6] | outcome [7] | outcome [8]
active: inhibition [2] 57% | growth inhibition [4] 94%

CCc1ccc(CN2CCC(NC(=O)c3cc(-c4ccc(N(C)C)cc4)cs3)C2)cc1 (stereo not given)
active: growth inhibition [4] 90%
inactive: growth inhibition [1] 7% | inhibition [2] 29% | inhibition [3] 3% | outcome [5] | outcome [6] | outcome [7] | outcome [8]

Nc1nc(N)c2c(Cl)c(CNc3cccc(C(=O)O)c3)ccc2n1
active: growth inhibition [1] 97% | inhibition [2] 69% | growth inhibition [4] 93%
inactive: inhibition [3] 7% | outcome [5] | outcome [6] | outcome [7] | outcome [8]

O=C(Nc1cccc(CCNCc2ccccc2)c1)Nc1cccc2ccccc12
active: growth inhibition [4] 102%
inactive: growth inhibition [1] 8% | inhibition [2] 13% | inhibition [3] 1% | outcome [5] | outcome [6] | outcome [7] | outcome [8]

CC(C)(C)NCC(O)COc1ccc(Cl)cc1C1=NNC(=O)CC1 (stereo not given)
active: growth inhibition [4] 96%
inactive: growth inhibition [1] -1% | inhibition [2] 6% | inhibition [3] -2% | outcome [5] | outcome [6] | outcome [7] | outcome [8]

CC(=O)Nc1ncc(C(=O)Nc2cccc(-c3ccc(-c4nc5ccccc5[nH]4)cc3)c2)s1
inactive: inhibition [2] 12% | inhibition [3] -9% | outcome [5] | outcome [6] | outcome [7] | outcome [8]
active: growth inhibition [1] 66% | growth inhibition [4] 101%

O=C(CC1SC(N2N=C(c3cccs3)CC2c2ccccc2)=NC1=O)Nc1ccc(Cl)cc1 (stereo not given)
inactive: inhibition [2] 18% | inhibition [3] 2% | outcome [5] | outcome [6] | outcome [7] | outcome [8]
active: growth inhibition [1] 88% | growth inhibition [4] 83%

COc1cccc(-c2c(C#N)c(N)nc3c2c(C)nn3-c2ccccc2)c1O
inactive: inhibition [2] 4% | inhibition [3] 7% | outcome [5] | outcome [6] | outcome [7] | outcome [8]
active: growth inhibition [1] 100% | growth inhibition [4] 100%

C[C@@H](Nc1nc(NCc2ccccc2)c2sccc2n1)c1ccccc1
active: growth inhibition [1] 75% | growth inhibition [4] 91%
inactive: inhibition [2] 31% | inhibition [3] -4% | outcome [5] | outcome [6] | outcome [7] | outcome [8]

Cn1ccc(C(=O)Nc2ccc3c(c2)CN(Cc2ccc(N4CCCC4)o2)CCC3)n1
inactive: inhibition [2] 19% | inhibition [3] 4% | outcome [5] | outcome [6] | outcome [7] | outcome [8]
active: growth inhibition [1] 72% | growth inhibition [4] 80%

CC(C)OC(=O)c1ccc(NC(=O)N[C@@H](Cc2ccc(O)cc2)C(=O)NC2CCC(CCN3[C@@H]4CC[C@H]3c3ccccc34)CC2)cc1 (stereo not given in full)
inactive: inhibition [2] 3% | inhibition [3] 3% | outcome [5] | outcome [6] | outcome [7] | outcome [8]
active: growth inhibition [1] 67% | growth inhibition [4] 95%

Cc1c(Cn2ncc(N3CCC(N)CC3)c(Cl)c2=O)cccc1NC(=O)Nc1ccc(-c2ccccc2)cc1
inactive: growth inhibition [1] 43% | inhibition [2] 19% | inhibition [3] -1% | outcome [5] | outcome [6] | outcome [7] | outcome [8]
active: growth inhibition [4] 97%

FC(F)(F)c1ccc(/C=C/c2cncnc2Nc2ccc3nc(Cc4ccccc4)[nH]c3c2)cc1
active: growth inhibition [1] 101% | growth inhibition [4] 100%
inactive: inhibition [2] 21% | inhibition [3] 1% | outcome [5] | outcome [6] | outcome [7] | outcome [8]

CCCN(CCC)CCOc1ccc(C(O)(C#CC(O)(c2ccc(OCCN(CCC)CCC)cc2)c2cccc(Cl)c2)c2cccc(Cl)c2)cc1 (stereo not given)
active: growth inhibition [1] 98% | inhibition [2] 100% | growth inhibition [4] 101%
inactive: inhibition [3] 6% | outcome [5] | outcome [6] | outcome [7] | outcome [8]

COc1ccc(O)cc1Cc1cnc2nc(N)nc(N)c2c1C
inactive: inhibition [3] -2% | outcome [5] | outcome [6] | outcome [7] | outcome [8]
active: growth inhibition [1] 97% | inhibition [2] 67% | growth inhibition [4] 92%

COc1ccc(-c2cccc(NC(=O)c3cccc(C#N)c3)c2)cc1CN1CCCN(C)CC1
active: growth inhibition [1] 99% | growth inhibition [4] 101%
inactive: inhibition [2] 22% | inhibition [3] -4% | outcome [5] | outcome [6] | outcome [7] | outcome [8]

Cc1cccc2[nH]c(-c3ccc(-c4cccc(NC(=O)Nc5ccc(Cl)cc5)c4)s3)nc12
inactive: inhibition [2] 25% | inhibition [3] -1% | outcome [5] | outcome [6] | outcome [7] | outcome [8]
active: growth inhibition [1] 52% | growth inhibition [4] 102%

COc1cccc(NC(=O)c2ccc(NCCCN3CCC(C)CC3)c([N+](=O)[O-])c2)c1
active: growth inhibition [4] 100%
inactive: growth inhibition [1] 46% | inhibition [2] 9% | inhibition [3] -6% | outcome [5] | outcome [6] | outcome [7] | outcome [8]

CC(C)(C)C(=O)Nc1ccc(N2CCN(C(c3ccccc3)c3ccccc3)CC2)c(Cl)c1
inactive: inhibition [2] -13% | inhibition [3] 0% | outcome [5] | outcome [6] | outcome [7] | outcome [8]
active: growth inhibition [1] 94% | growth inhibition [4] 92%

CC1CCCCN1CCCNC(=O)c1cccc(-c2cc3cc(Cl)c(Cl)cc3[nH]2)c1 (stereo not given)
active: growth inhibition [4] 94%
inactive: growth inhibition [1] 7% | inhibition [2] 22% | inhibition [3] -2% | outcome [5] | outcome [6] | outcome [7] | outcome [8]

CCCc1cc(NC2CCN(C)CC2)nc(Nc2ccc(F)cc2)n1
inactive: growth inhibition [1] 16% | inhibition [2] 20% | inhibition [3] -7% | outcome [5] | outcome [6] | outcome [7] | outcome [8]
active: growth inhibition [4] 95%

Reference: PubChem BioAssay
